Reference: PubChem BioAssay (Tox21)
Calls of active or inactive are those of the source. Calls follow the shape of the dose curve; as a rule, active = well fitted cell-killing curve with a large enough effect in the repeat runs; inconclusive = weak or mixed curves, or effect the other way; inactive = flat fitted curve, though single readings scatter.

assay: qHTS assay to identify small molecule HDAC inhibitors - cell viability counter screen (AID 1259365); settings: HCT-116 viability, CellTiter-Glo ATP luminescence, 2 h; series mostly up to 92.4 µM; activity change, negative = cytotoxicity: at the top concentration; also: nearly all actives have a fitted effect of over 50% in size
Excerpt: U.S. Tox21 Program National Center for Advancing Translational Sciences [NCATS] NIH Chemical Genomics Center [NCGC] U.S. Environmental Protection Agency [EPA] National Institutes of Environmental Health Sciences [NIEHS] National Toxicology Program [NTP] U.S. Food and Drug Administration [FDA] Tox21 Assay Overview: Histone deacetylases (HDACs) are a group of epigenetic enzymes that regulate gene expression by histone deacetylation. HDACs are capable of introducing epigenetic modifications and such aberrations contribute to the onset and progression of several human diseases, thus making HDACs a popular therapeutic target. For identifying endogenous class I/II HDAC inhibitors a homogenous, luminogenic HDAC I/II cell based assay was used to measure the relative activity of class I and II HDACs from cells. Wild type HCT-116 cells were used to screen Tox21 compound libraries for identifying class I/II HDAC inhibitors.
Tox21 Assay Protocol Summary: HCT-116 cells were dispensed at 1,500 per well in 5uL of culture medium into white solid bottom 1536-well plates (Greiner Bio-One, Monroe, NC) using a Multidrop Combi (Thermo Scientific, Waltham, MA) dispenser. The assay plates were incubated at 37 C and 5% CO2 for an overnight, and then 23nL of compounds dissolved in DMSO and positive control were transferred using a Pintool station (Wako, San Diego, CA). The assay plates were incubated at 37C and 5% CO2 for 2hr. After compound treatment, 4uL of CellTiter-Glo reagent (Promega Corporation, Madison, WI) was added to each well of the assay plates using Flying Reagent Dispenser (FRD, Aurora Discovery, San Diego, CA) and incubated the assay plates at room temperature for 30min. The luminescence signal was quantified using a ViewLux plate reader (Perkin Elmer, Shelton, CT).
% is scaled to controls: 0 for no effect and ±100 for the full control effect.

| SMILES | activity change, negative = cytotoxicity |
| --- | --- |
| CN(C)C(=O)CNC(=O)Cc1ccccc1 | -3.53% [at 42.5 µM] (inactive) |
| OCCC(F)(F)C(F)(F)C(F)(F)C(F)(F)C(F)(F)C(F)(F)C(F)(F)C(F)(F)F | -0.735% (inactive) |
| CCN(C)C(=O)Oc1cccc([C@H](C)N(C)C)c1 | 1.52% [at 42.5 µM] (inactive) |
| CCOc1cc(NC(C)=O)ccc1C(=O)OC | 2.96% [at 42.5 µM] (inactive) |
| CCOCCOC(=O)/C=C/c1ccc(OC)cc1 | -6.7% [at 42.5 µM] (inactive) |
| O=C(O)Cc1cn(-c2ccccc2)nc1-c1ccc(Cl)cc1 | -3.27% [at 42.5 µM] (inactive) |
| CCC(C)(CCC(C)C)C(=O)O (stereo not given) | 3.24% (inactive) |
| CC(=C(CCOC(=O)C(C)C)SSC(CCOC(=O)C(C)C)=C(C)N(C=O)Cc1cnc(C)nc1N)N(C=O)Cc1cnc(C)nc1N | 5.79% [at 42.5 µM] (inactive) |
| CC(C)CC(C)CC(C)CC(C)COC(=O)c1ccccc1C(=O)OCC(C)CC(C)CC(C)CC(C)C (stereo not given) | 0.669% (inactive) |
| COc1ccc(C2CNC(=O)C2)cc1OC1CCCC1 (stereo not given) | 4.81% [at 42.5 µM] (inactive) |
| O=C(O)C(=O)Cc1ccccc1 | 0.0022% (inactive) |
| CC(=O)NCCCCCC(=O)O | 4.45% [at 42.5 µM] (inactive) |
| O=C(/N=N/C(=O)OCc1ccccc1)OCc1ccccc1 | -4.96% (inactive) |
| CC/C=C\CC1=C(C)CCC1=O | 3.34% (inactive) |
| CCCCCCCCSCC | 1.7% (inactive) |
| CC(=O)NCc1c(I)c(NC(C)=O)c(I)c(C(=O)O)c1I | 0.0942% [at 42.5 µM] (inactive) |
| CN1CCN(CC(=O)N2c3ccccc3C(=O)Nc3cccnc32)CC1 | 3.63% [at 8.39 µM] (inactive) |
| C[C@H](CCC(=O)O)[C@H]1CC[C@H]2[C@@H]3C(=O)C[C@@H]4CC(=O)CC[C@]4(C)[C@H]3CC(=O)[C@]12C | 0.814% [at 42.5 µM] (inactive) |
| COc1cc2c(cc1OC)C(=O)CC2 | 7.91% [at 42.5 µM] (inactive) |
| COC(=O)c1ccccc1C(=O)c1ccc(OCCN2CCCCC2)cc1 | 1.07% [at 42.5 µM] (inactive) |

| SMILES | activity change, negative = cytotoxicity |
| --- | --- |
| CCCCCOC(=O)CCC | -7.11% (inactive) |
| CC(=O)c1ccc2c(c1)Cc1ccccc1-2 | -6.1% (inactive) |
| CC(=O)/C=C/C1C(C)=CCC(C)C1(C)C (stereo not given) | -2.19% (inactive) |
| CCN(CC)CC(=O)Nc1c(C)cccc1C | -1.19% [at 42.5 µM] (inactive) |
| CNC(=O)[C@H]1O[C@@H](n2cnc3c(NCc4cc(Cl)ccc4OCc4cc(C)no4)ncnc32)[C@H](O)[C@@H]1N | 0.245% (inactive) |
| OC[C@H](Cc1cccc(O)c1)[C@H](CO)Cc1cccc(O)c1 | 1.6% (inactive) |
| CN=C(NC#N)Nc1ccc(C2=NNC(=O)CC2C)cc1 (stereo not given) | 4.4% [at 42.5 µM] (inactive) |
| O=C(CS(=O)Cc1ccco1)NC/C=C\COc1cc(CN2CCCCC2)ccn1 (stereo not given) | -0.102% [at 42.5 µM] (inactive) |
| CCC(C=O)CC | 3.26% (inactive) |
| N[C@@H](COP(=O)(O)O)C(=O)O | 0.384% [at 19 µM] (inactive) |
| CC(C)(C)c1nnc(NS(=O)(=O)c2ccc(N)cc2)s1 | 0.794% [at 42.5 µM] (inactive) |
| COC(=O)[C@@H]1[C@H]2C[C@H]3c4[nH]c5ccccc5c4CCN3C[C@@H]2CC[C@@H]1O | -0.233% [at 42.5 µM] (inactive) |
| CCCC/C=C/C=C\C=O | -2.77% (inactive) |
| O=S(=O)(O)c1cc(O)c2ccc(Nc3ccccc3)cc2c1 | -3.54% (inactive) |
| COc1ccc2c(c1)C(=O)N(CCc1ccc(S(=O)(=O)NC(=O)NC3CCCCC3)cc1)C(=O)C2(C)C | -2.28% [at 42.5 µM] (inactive) |
| CC(C)(C)OC(=O)c1ccc(O)cc1 | -1.52% (inactive) |
| O=C(CCNNC(=O)c1ccncc1)NCc1ccccc1 | -2.41% [at 42.5 µM] (inactive) |
| COc1ccc2c(c1OC)C(=O)O[C@@H]2[C@H]1c2c(cc3c(c2OC)OCO3)CCN1C | 3.44% [at 42.5 µM] (inactive) |
| N[C@@H](CCC(=O)N[C@@H](CS)C(=O)NCC(=O)O)C(=O)O | 2.26% [at 19 µM] (inactive) |
| CC(C)=O | -1.54% (inactive) |
